Compounds with a hit are over-represented: about 21% of the library has one in this group of screens.
DT40 TDP1 CPT: growth inhibition of DT40 Tdp1-/-;hTDP1 cells with camptothecin (screen for TDP1 inhibitors); Potency, µM (titrated, usually from 46.2 µM), for the others: top-dose activity change, negative = growth inhibition, usual class: inhibitors; AID 686979; actives 12% (n = 420,000); chicken DT40 Tdp1-/-;hTDP1 cells + 20 nM CPT, ATP luminescence, 48 h; further: potency means the concentration at half of the fitted maximal effect; nearly all actives have a fitted effect of over 55% in size
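Cell growth measured by CellTiter-Glo luminescence after a minimum 48 h, 37 C compound exposure with 20 nM CPT in Tdp1-knockout DT40 cells stably expressing hTDP1, seeded 400/well; qHTS titration format.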
ELG1 repair inh: blocks ELG1-dependent DNA repair in HEK293T cells. Potency, µM (titrated, usually from 46.1 µM), inactives show at the top dose activity change, negative = inhibition, most hits filed as inhibitors. actives 2.3% (n = 330,000). HEK293T ELG1-luciferase reporter, luminescence, 16 h; DNA damage induced by 5-fluorouridine; further: potency means the concentration at half of the fitted maximal effect; nearly all actives have a fitted effect of over 55% in size
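Overnight (16 hr) co-exposure of 2,000 cells/well to 5-fluorouridine and compound at 37 °C preceded detection. Luciferase was quantified via ONE-Glo luminescence; loss of signal denotes inhibition.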
IL1B secr inh: inhibitors of inflammasome signaling (IL-1 beta secretion). THP-1 LPS/ATP IL-1B secretion, AlphaLISA, 16 h; stronger effect = lower value. activity change, % at 57.5 µM. actives 4.7% (n = 360,000). AID 743279; in the data active means activity change below about -50%; inconclusive means mostly about -30% to -49%
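Secreted IL-1B measured by AlphaLISA bead assay after 16 h compound exposure of THP-1 cells; compounds (final up to 57.5 uM) added 1 h before LPS (250 ng/mL) and ATP (1.25 mM) stimulation; lower signal means less secretion.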
TDP1 cell noCPT: qHTS for Inhibitors of human tyrosyl-DNA phosphodiesterase 1 (TDP1): qHTS in cells in absence of CPT. DT40 Tdp1-/- hTDP1 cells, no CPT, ATP luminescence, 48 h. Potency, µM (top dose mostly 46.2 µM), inactives show at the highest dose activity change, negative = growth inhibition, hits mostly inhibitors. actives 15% (n = 420,000); further: potency means the concentration at half of the fitted maximal effect; nearly all actives have a fitted effect of over 55% in size
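Growth kinetics read by CellTiter-Glo luminescence after ≥48 hr at 37 °C. Cells: DT40 Tdp1-/- stably carrying human TDP1, 400 per well, compound exposure in the absence of CPT (DMSO vehicle).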
RORgamma inh: blocks mouse ROR gamma transcriptional activity; Drosophila S2 Gal4-RORgamma UAS-luciferase reporter, 20 h; Potency, µM (top dose mostly 53.6 µM), for inactives: top-dose activity change, negative = inhibition, usual class: inhibitors; actives 5.4% (n = 310,000); AID 2551; further: potency means the concentration at half of the fitted maximal effect; nearly all actives have a fitted effect of over 60% in size
Target sequence (P51450 whole entry, looked up, the tested form may be a part): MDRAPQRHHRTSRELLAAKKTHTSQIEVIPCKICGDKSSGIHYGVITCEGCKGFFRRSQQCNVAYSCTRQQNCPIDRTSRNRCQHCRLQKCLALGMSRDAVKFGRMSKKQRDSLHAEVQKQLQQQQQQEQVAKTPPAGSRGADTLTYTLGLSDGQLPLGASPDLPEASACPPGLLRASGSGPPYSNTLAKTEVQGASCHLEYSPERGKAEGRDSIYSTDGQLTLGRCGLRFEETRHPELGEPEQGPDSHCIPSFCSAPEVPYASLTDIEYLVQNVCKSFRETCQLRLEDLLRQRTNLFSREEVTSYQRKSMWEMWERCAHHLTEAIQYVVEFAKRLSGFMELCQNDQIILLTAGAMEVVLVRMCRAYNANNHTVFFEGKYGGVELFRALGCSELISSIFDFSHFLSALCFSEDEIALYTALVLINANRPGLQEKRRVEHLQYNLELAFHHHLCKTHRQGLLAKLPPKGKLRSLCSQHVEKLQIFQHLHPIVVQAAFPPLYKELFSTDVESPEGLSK
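A Gal4/UAS one-hybrid system in insect cells: metallothionein-promoter Gal4–ROR gamma fusion plus Photinus luciferase reporter. Copper sulfate 700 uM final, 20 hr ambient incubation, luminescent detection after 10 min with reagent.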
VP16 counter: inhibits Gal4-VP16 luciferase reporter, ROR gamma counter-screen; actives 3.5% (n = 310,000); Potency, µM (series often up to 53.6 µM), for the others: top-dose activity, negative = inhibition, hits mostly inhibitors; Drosophila S2 Gal4-VP16 UAS-luciferase, luminescence, 20 h;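 further: Gal4-VP16 expression switched on by copper sulfate through the metallothionein promoter; potency means the concentration at half of the fitted maximal effect; nearly all actives have a fitted effect of over 50% in size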
Starred values were filed as active, the others as inactive; ! = not confirmed by another sample. Unless noted, the call rests on the fitted dose curve; in most records, active means well fitted curve in the direction sought with a large enough effect; inconclusive means small, poorly fitted or top-dose-only effect, or another doubt; inactive means no such curve, though single readings can be large; an effect the other way counts as inactive or inconclusive. On the % scale 0 is the no-effect control and ±100 the full control effect.

For Cc1ccc(OCCOc2cccc(C=C3C(=O)NC(=O)NC3=O)c2)cc1 the results were DT40 TDP1 CPT inconclusive, ELG1 repair inh inconclusive, IL1B secr inh -5, TDP1 cell noCPT 18µM*, RORgamma inh inconclusive and VP16 counter inconclusive.
Cc1cccc(-n2c(-c3ccco3)nc3ccccc3c2=O)c1C was read as DT40 TDP1 CPT 8.2µM*, ELG1 repair inh inconclusive, IL1B secr inh -7, TDP1 cell noCPT 16µM*, RORgamma inh 4% and VP16 counter -5%.
`CCOC(C[n+]1c(-c2ccccc2)cc(C)cc1-c1ccccc1)OCC` gave DT40 TDP1 CPT 1.6µM*, ELG1 repair inh -5%, IL1B secr inh 4 and TDP1 cell noCPT 0.52µM*.
`COc1ccccc1CNCc1cc(OC)c(OC)cc1OC` gave DT40 TDP1 CPT inconclusive, ELG1 repair inh 0%, IL1B secr inh -8, TDP1 cell noCPT inconclusive, RORgamma inh -25% and VP16 counter -1%.
For CCC(=O)CCCCC[C@@H]1NC(=O)[C@H]2CCCCN2C(=O)[C@H]([C@@H](C)CC)NC(=O)[C@H](Cc2cn(OC)c3ccccc23)NC1=O the results were RORgamma inh -2% and VP16 counter -2%.
For CCCNC(=O)c1c(N)n(CC2CCCO2)c2nc3ccccc3nc12 (stereo unspecified) the results were DT40 TDP1 CPT inconclusive, ELG1 repair inh inconclusive, IL1B secr inh -27, TDP1 cell noCPT 21µM*, RORgamma inh inconclusive and VP16 counter 6.3µM*.
For Cc1nn(-c2ccccc2)c(Cl)c1/C=N\NC(=O)c1cnccn1 the results were DT40 TDP1 CPT -9%, ELG1 repair inh inconclusive, IL1B secr inh 14, TDP1 cell noCPT -5%, RORgamma inh -5% and VP16 counter -3%.
`COc1cccc(CN2CCN(C(=O)COc3ccc4ccccc4c3)CC2)c1` gave DT40 TDP1 CPT inconclusive, ELG1 repair inh -9%, IL1B secr inh 5, TDP1 cell noCPT inconclusive, RORgamma inh 1% and VP16 counter 1%.
Cc1ccc(-c2nnc(Nc3ccc(O)cc3)c3ccccc23)cc1S(=O)(=O)N1CCOCC1 was read as DT40 TDP1 CPT inconclusive and TDP1 cell noCPT 16µM*.
CCc1ccc(NC(=S)NC2CC3CCC(C2)N3Cc2ccco2)cc1 (stereo unspecified) was read as DT40 TDP1 CPT 18µM*, ELG1 repair inh -2%, IL1B secr inh -4, TDP1 cell noCPT 23µM*, RORgamma inh inconclusive and VP16 counter -3%.
For ClC(Cl)(Cl)Cl the results were DT40 TDP1 CPT -2%, TDP1 cell noCPT -6%, RORgamma inh -1% and VP16 counter 1%.
O=C1NC(=S)NC(=O)C1=Cc1cccn1-c1ccc(O)cc1 was read as DT40 TDP1 CPT 3.7µM*, ELG1 repair inh inconclusive, IL1B secr inh -102*, TDP1 cell noCPT 5.2µM*, RORgamma inh 2.8µM* and VP16 counter 8.9µM*.
O=[N+]([O-])c1cc(C(F)(F)F)cc([N+](=O)[O-])c1Cl was read as RORgamma inh -2% and VP16 counter 9%.
Screening C=CC(=O)OC returned RORgamma inh 1% and VP16 counter 2%.
Screening COc1ccccc1C=C1C(=O)NC(=S)NC1=O returned DT40 TDP1 CPT -17%, IL1B secr inh inconclusive and TDP1 cell noCPT 2%.
`CCCCCCCCc1[se]c2ccccc2c1I` gave RORgamma inh -25% and VP16 counter 0%.
For N#CC(Cl)(Cl)Cl the results were RORgamma inh 11% and VP16 counter 1%.
Screening COc1cc(/C=C/C(=O)c2c(O)n(CCc3ccccc3)c(=O)[nH]c2=O)ccc1O returned DT40 TDP1 CPT 13µM*, ELG1 repair inh inconclusive, IL1B secr inh -99*, TDP1 cell noCPT 10µM*, RORgamma inh -39% and VP16 counter inconclusive.
`NC(Cc1ccccc1)c1csc(Nc2ccccn2)n1` (stereo unspecified) gave DT40 TDP1 CPT inconclusive, IL1B secr inh -19 and TDP1 cell noCPT inconclusive.
For COc1cc(CNC(=O)CCCC/C=C/C(C)C)ccc1O the results were DT40 TDP1 CPT 11µM*!, ELG1 repair inh 2%, IL1B secr inh 6, TDP1 cell noCPT 8.9µM*!, RORgamma inh inconclusive and VP16 counter -12%.
Cc1o[nH]c(=O)c1C[C@H](N)C(=O)O was read as DT40 TDP1 CPT 6%, TDP1 cell noCPT 0%, RORgamma inh 30% and VP16 counter -7%.
`CC/C(=N\NC(=O)c1ccccc1)c1c(O)n(C2CCCCC2)c(=O)[nH]c1=O` gave DT40 TDP1 CPT 0%, ELG1 repair inh inconclusive, IL1B secr inh 6, TDP1 cell noCPT -15%, RORgamma inh 14µM* and VP16 counter inconclusive.
For O=C(CN1CC=C(c2ccccc2)CC1)NC(=O)NCc1ccccc1 the results were DT40 TDP1 CPT inconclusive, ELG1 repair inh 17%, IL1B secr inh 6, TDP1 cell noCPT inconclusive, RORgamma inh -23% and VP16 counter 11%.
For CCCCC/C=C\C/C=C\C/C=C\C/C=C\CCCC(=O)NCc1ccc(O)c(OC)c1 the results were RORgamma inh 39% and VP16 counter -13%.
O=C(O)c1ccccc1SCC(=O)N1c2ccccc2Sc2ccccc21 was read as DT40 TDP1 CPT -13%, ELG1 repair inh inconclusive, IL1B secr inh 16, TDP1 cell noCPT -3%, RORgamma inh -12% and VP16 counter 14µM*.

High-throughput results deposited in PubChem BioAssay by National Center for Advancing Translational Sciences (NCATS).
